In PubChem BioAssay (NCI) one finds growth data, which are given here for 40 molecules.

The panel holds about 83,000 compounds, 20% with a hit somewhere; the sample as a whole holds those more often.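 Growth was measured after 48 h exposure to one concentration of compound in 96-well plates. Values under 10 count as active.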 Active and inactive are the calls of the source.

For the experiment, the system named is HOP-62 NSCLC. In words: NCI-60 one-dose screen, 48 h (100 = growth as untreated, 0 = no growth, -100 = all killed). The settings on record: 10 µM. As for the experimental part:
Growth inhibition of the HOP-62 human Non-Small Cell Lung tumor cell line is measured as a screen for anti-cancer activity. Cells are grown in 96 well plates and exposed to the test compound for 48 hours. Compounds are tested at a single concentration, which is 10^-5 M for most compounds. The reported endpoint is percent growth (GI% or GIPRCNT), where numbers from 0 - 100% represent growth inhibition, and numbers from -100% - 0 represent cell death. For example, a value of 40 represents 60% growth inhibition. A value of 0 means no net growth occurred over the course of the experiment. A value of -40 indicates 40% of cells at the beginning of the experiment died by the end of the experiment. A value of -100 means all cells are dead at the end of the experiment.
NCI-60 Human Tumor Cell Lines Screen was performed using the standard one-dose NCI protocol, which is described in more detail at https://dtp.cancer.gov/discovery_development/nci-60/default.htm.
Compounds with GIPRCNT values below 10 were considered active. Activity score was based on GIPRCNT using the following formula: […]
Score is 0 for GIPRCNT values of 100 or above, 50 for GIPRCNT values of 0, and 100 for GIPRCNT values of -100.
As to `O=S(=O)(NCCCNc1nccc(-c2c(-c3ccc(F)cc3)nc3sccn23)n1)c1ccc(F)cc1`, the growth was 74% (inactive). Then `O=C1/C(=C\c2cn(C(=O)c3ccc(Cl)cc3)c3ccccc23)c2ccccc2N1C(=O)c1ccc(Cl)cc1`, with 61.4% (inactive). Then `COc1ccc(NC(=O)CSc2nc3ccccc3c(=O)n2CCc2ccccc2)cc1`, with 48.3% (inactive); and `CN(C)N=Nc1nn(C(=O)Nc2ccc(Cc3ccccc3)cc2)c2ccccc12`, with 70.6% (inactive); and `O=C1/C(=C/c2ccc(Cl)cc2)SC(=Nc2ccc(Cl)cc2)N1Cc1nc2ccccc2[nH]1`, with 68.6% (inactive). The same measure for `Cc1cc2ccccc2nc1-c1ccccc1F`: 94.6% (inactive); for `COc1ccc(/C(=C2\O[C@@H]([C@H]3COC(C)(C)O3)[C@H]3OC(C)(C)O[C@@H]23)c2cc(OC)c(OC)c(OC)c2)cc1O`: 48.5% (inactive).

With `CN(CCc1ccccn1)c1ccccc1`, the growth is 104% (inactive).

`Nc1c(C(=O)Nc2ccccc2)sc2nc3c(cc12)C(O)CCC3` (stereo not given): the growth is 24.6% (inactive). The same measure for `O=C1NC(=O)c2ncccc21`: 109% (inactive); for `Clc1cccc(-c2nc(-c3cccs3)no2)c1`: 97.8% (inactive).

`CCCCCCCCCCCCCCCC(=O)OC1[C@@H](OC(=O)CCCCCCCCCCCCCCC)[C@@H](C(=O)N[C@@H](CCCCN)C(=O)OC)O[C@H]1n1cnc2c(=O)[nH]c(NC(=O)C(C)C)nc21` (stereo not given in full): the growth was 104% (inactive). Then `c1ccc([C@H]2CN3CCSC3=N2)cc1`, with 109% (inactive); and `O=C(C[P+](c1ccccc1)(c1ccccc1)c1ccccc1)C[P+](c1ccccc1)(c1ccccc1)c1ccccc1`, with -59.8% (active). The same measure for `Cc1cc(C)c(CCc2cc(C)c(C)cc2C)cc1C`: 117% (inactive); for `O=C(CCCCCCC(=O)Nc1cccnc1)NO`: 39.5% (inactive). Regarding `C[C@@H]1C=C2C(=O)O[C@@H]3CC[C@H](C1)[C@]23O`, the growth was 71.7% (inactive). With `Cc1nc2ccccc2c(N)c1-c1cc(C)c2c(C)nc3ccccc3c2n1`, the growth was 58.4% (inactive).

Regarding `CCN(CC)CCNC(=O)c1ccc(NC(C)=O)cc1`, the growth was 103% (inactive). Then `CCN1CCN(c2nc3ccccc3c3c(=O)c4ccccc4sc23)CC1`, with 39.4% (inactive). The same measure for `CCN(CC)CCSCCCNc1c2ccc(Cl)cc2nc2ccc(OC)cc12`: -31.6% (active); for `O=C(Nc1cccc(-n2cc(-c3ccncc3)c(-c3ccc(O)c(Cl)c3)n2)c1)Nc1cccc(C(F)(F)F)c1`: -3.45% (active); for `O=C(CCCCC[P+](c1ccccc1)(c1ccccc1)c1ccccc1)NC(COC(=O)C(Cl)Cl)(COC(=O)C(Cl)Cl)COC(=O)C(Cl)Cl`: 96.1% (inactive).

Regarding `O=C(C[n+]1ccccc1)c1ccc2ccccc2c1`, the growth was 89.1% (inactive). The same measure for `Nc1c(C(=O)Nc2cccc3ccccc23)sc2nc3c(cc12)C(=O)CCC3`: 26.1% (inactive); for `CCN1CCC2(CC1)OC(c1ccccc1)C(c1ccccc1)O2` (stereo not given): 114% (inactive). The same measure for `O=c1[nH]c(-c2ccc(Cl)cc2)nc2sc3c(c12)CCCC3`: 55.7% (inactive); for `O=C(Nc1cccc(-n2cc(-c3ccncc3)c(-c3cc(O)cc(Cl)c3)n2)c1)c1ccc(N2CCOCC2)c(C(F)(F)F)c1`: -2.19% (active); for `CN(C)c1ccc(N=C2C=CC(=O)c3ccccc32)cc1`: 82.5% (inactive). Then `O=C1CC[C@@H]2CCCC[C@@H]2C1`, with 96.7% (inactive); and `O=C1NC(=O)N(Cc2ccccc2)CC1Br` (stereo not given), with 79.2% (inactive); and `CN1CCC(CNc2cc(C3(C(=O)Nc4cc(C(=O)Nc5ccc(Cl)c(C(F)(F)F)c5)ccc4F)CC3)ncn2)CC1`, with -47.2% (active). Consider `Cc1cc(C)c2c(n1)sc1c(Nc3ccc(Cl)cc3)ncnc12`, for which the growth was 5.01% (active). The same measure for `O=C(O)CC(Cl)C(Cl)CC(=O)O` (stereo not given): 110% (inactive). With `O=C(Nc1cccc(-n2cc(-c3ccncc3)c(-c3ccc(O)c(Cl)c3)n2)c1)c1ccc(Cl)c(Cl)c1`, the growth was 67.7% (inactive). The same measure for `COc1ccc(NC2=NC(C)(CO)CS2)cc1` (stereo not given): 94.6% (inactive); for `c1ccc([I+]c2ccccc2)cc1`: 53.3% (inactive); for `CN1CCCNc2c(c(=O)c2=O)NCCCN(C)CCCNc2c(c(=O)c2=O)NCCCN(C)CCCNc2c(c(=O)c2=O)NCCCN(C)CCCNc2c(c(=O)c2=O)NCCCN(C)CCCNc2c(c(=O)c2=O)NCCCN(C)CCCNc2c(c(=O)c2=O)NCCCN(C)CCCNc2c(c(=O)c2=O)NCCC1`: 49.1% (inactive). Then `O=C(N/N=C/c1ccccc1)C(Oc1ccccc1)c1ccccc1` (stereo not given), with 95% (inactive). Then `COc1cc(C(=O)N2CCN(c3ccccc3OC)CC2)c(N)cc1OCCCN1CCN(c2ccccc2OC)CC1`, with 93.2% (inactive).
